D1 antag: human D1 dopamine receptor antagonism; P21728; HEK293 TREx D1 cells, calcium flux, dopamine EC80; active compounds read low; activity change, negative = inhibition, % at 10 µM; 3.2% of 360,000 active; AID 504652; in the data active means activity change below about -30%
Target sequence (P21728 whole entry, looked up): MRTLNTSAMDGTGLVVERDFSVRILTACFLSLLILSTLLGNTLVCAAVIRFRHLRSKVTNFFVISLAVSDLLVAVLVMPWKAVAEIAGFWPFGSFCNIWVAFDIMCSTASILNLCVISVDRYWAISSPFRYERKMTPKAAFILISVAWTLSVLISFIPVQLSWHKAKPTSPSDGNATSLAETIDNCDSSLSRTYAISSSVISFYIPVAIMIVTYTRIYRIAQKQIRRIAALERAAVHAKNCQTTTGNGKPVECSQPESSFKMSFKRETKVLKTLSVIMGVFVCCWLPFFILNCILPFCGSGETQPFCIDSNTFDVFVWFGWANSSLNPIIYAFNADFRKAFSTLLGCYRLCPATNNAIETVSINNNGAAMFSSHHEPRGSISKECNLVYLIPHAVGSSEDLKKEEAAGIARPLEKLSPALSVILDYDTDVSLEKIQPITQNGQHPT
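Using tetracycline-induced force-coupled D1 Hek293 cells and a calcium dye, signals were followed for 180 s after compound, then for 180 s after EC80 dopamine, to detect inhibitors.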
TRHR agonist-1: activates the human TRH receptor; activation, % at 2 µM; P34981; TRHR cells, calcium flux fluo-8, FDSS agonist mode; 0.18% of 360,000 active; in the data active means activation above about 30%
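Fluo-8-loaded TRHR cells; 10 s baseline, compound added, kinetic Ca2+ fluorescence read 1/s, agonist mode.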
D1 potentiator: human D1 dopamine receptor positive modulation. P21728. HEK293 TREx D1 cells, calcium flux, dopamine EC20 potentiation. potentiation, % at 10 µM. 0.036% of 360,000 active. AID 504651; in the data active means potentiation above about 30%
D1 ag: human D1 receptor agonism; P21728; HEK293 T-REx D1 cells, calcium flux, agonist mode; activation, % at 2 µM; 1% of 360,000 active; AID 504660; in the data active means activation above about 30%
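Agonism was scored from calcium flux recorded over 180 s (1 read/s) after pintool compound addition, following a 10-cycle baseline. Cells were inducible force-coupled HEK293 TREx D1, plated overnight at 30 C and loaded with no-wash calcium dye.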
TRHR enhancer-1: allosteric enhancers of human TRH receptor | AID 493056 | TRHR cells, fluo-8 calcium fluorescence, EC20 TRH enhancement | P34981 | 0.66% of 360,000 active | enhancement, % at 2 µM; in the data active means enhancement above about 30%
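TRHR-expressing cells loaded with fluo-8 calcium dye were read kinetically (ex 480/em 530) during compound addition, then stimulated with an EC20 of TRH (10 nM final). Enhancement of the Gq-mediated intracellular calcium response was scored.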
TRHR enhancer-2: confirmation of human TRH receptor allosteric enhancers. shares compounds with TRHR enhancer-1. TRH receptor cell assay, enhancer confirmation qHTS. activity change, negative = inhibition, % at 46.1 µM. 970 tested, under 10 active. AID 493076;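 further: compound effect scored on response to added TRH at EC20 of 10 nM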
TRHR agonist-2: human TRH receptor agonism confirmation. shares compounds with TRHR enhancer-1. TRHR-expressing cells, agonist activation read-out. Potency, µM (highest dose often 46.1 µM), most hits filed as activators. 8% of 970 active. AID 493078; further: nearly all actives have a fitted effect of over 75% in size
Each line names hits and unclear results; the compound was inactive in the other large screens (follow-up assays come after a bar, where shown). Rows were chosen to be rich in hits. Some 4.7% of all compounds tested hit in one or more screens of this group. Unless noted, the call rests on the fitted dose curve; in most records, active means well fitted curve in the direction sought with a large enough effect; inconclusive means small, poorly fitted or top-dose-only effect, or another doubt; inactive means no such curve, though single readings can be large; an effect the other way counts as inactive or inconclusive.

CN1OCC(S(=O)(=O)c2ccccc2)C1c1ccccc1 (stereo not drawn)	TRHR enhancer-1 44.2 | TRHR enhancer-2 inactive | TRHR agonist-2 inactive
CCCN(CCC)C(=O)Cn1c(=O)n(-c2ccc(Cl)c(Cl)c2)c(=O)c2c(C)c(C(=O)N(C)C)sc21	none
O=C(Nc1ccc(Cl)cc1Cl)c1ccc2c(=O)n3c(nc2c1)CCC3	none | TRHR enhancer-2 inactive | TRHR agonist-2 inconclusive
Cc1cc(C)cc(OCC(O)CN2CCN(Cc3ccc4c(c3)OCO4)CC2)c1 (stereo not drawn)	TRHR enhancer-1 43.7 | TRHR enhancer-2 inactive | TRHR agonist-2 inactive
Cc1c2ccccc2nc2c(F)c(NCCO)c(F)c(F)c12	TRHR agonist-1 37.1 | TRHR enhancer-2 inactive | TRHR agonist-2 16.4µM
Cc1cc(C)nc(NN2C(=O)/C(=C/c3ccc(O)cc3)SC2=S)n1	TRHR agonist-1 36, D1 ag 43 | TRHR enhancer-2 inactive | TRHR agonist-2 21µM
Cc1ccc(-c2c3c(=O)n(C)c(=O)n(C)c3c3cnc4ccccc4n23)cc1	TRHR enhancer-1 59.1 | TRHR enhancer-2 inactive | TRHR agonist-2 inactive
C#CCn1cccc(C(=O)Nc2ccc(OC)cc2)c1=O	TRHR enhancer-1 45 | TRHR enhancer-2 inactive | TRHR agonist-2 inactive
COc1ccccc1C(=O)Nc1ccnn1C1CCN(C/C=C/c2ccc(F)cc2)CC1	D1 antag -32, TRHR enhancer-1 47 | TRHR enhancer-2 inactive | TRHR agonist-2 inactive
S=c1[nH]ncn1/N=C/c1ccc(Br)cc1	none
O=C1/C(=C\c2ccc(O)cc2)SC(=S)N1c1cccnc1	TRHR agonist-1 36, D1 ag 66 | TRHR enhancer-2 inactive | TRHR agonist-2 inconclusive
COc1ccc(CNC(=O)c2cc3c(=O)n(Cc4cccs4)ccc3nc2C)cc1	none
O=C(CCNC(=O)c1ccccc1)N=Nc1c(O)[nH]c2ccccc12	none
NN1C(=O)/C(=C\c2ccco2)SC1=S	none
CCCCSc1nc2c(cnn2-c2ccc(Cl)cc2)c(=O)[nH]1	TRHR enhancer-1 41.5 | TRHR enhancer-2 inactive | TRHR agonist-2 inactive
COc1ccccc1NC1=C(Cl)C(=O)N(C2CCCCC2)C1=O	D1 antag -88.2, TRHR enhancer-1 45.8 | TRHR enhancer-2 inactive | TRHR agonist-2 inactive
Cc1ccc(-n2c(C)n[nH]c2=S)cc1C	TRHR enhancer-1 45 | TRHR enhancer-2 inactive | TRHR agonist-2 inactive
Cc1ccn2c(Nc3ccc4c(c3)OCO4)c(-c3ccco3)nc2c1	none
CC(=O)c1cc(F)ccc1OCC(=O)N1CCN(c2ccc(F)cc2)CC1	none
Cc1cccc(NC(=O)CSc2cccc3cccnc23)c1	none | TRHR enhancer-2 inactive | TRHR agonist-2 inactive
OC(COc1ccccc1)CN1CCN(Cc2ccc3c(c2)OCO3)CC1 (stereo not drawn)	none
Clc1ccc(OCCNCCc2ccccc2)cc1	TRHR enhancer-1 43 | TRHR enhancer-2 inactive | TRHR agonist-2 inactive
O=C1c2ccccc2C(Nc2cccnc2)N1Cc1ccccc1 (stereo not drawn)	none
CC1CCN(Cc2c(C(=O)N/N=C/c3ccc(C(C)C)cc3)nnn2-c2nonc2N)CC1	TRHR enhancer-1 52.1 | TRHR enhancer-2 inactive | TRHR agonist-2 inactive
CCC1=C(c2ccc(C)cc2)S(=O)(=O)N=C1N1CCC(C(=O)NCCc2ccc(Cl)cc2)CC1	none
COCCCNC(=O)CCc1nnc2ccc(N3CCC(C)CC3)nn12	none
COc1cc(/C=C/c2nc3ccccc3s2)cc(OC)c1O	TRHR agonist-1 32 | TRHR enhancer-2 inactive | TRHR agonist-2 inconclusive
CC(C)CCNC(=O)NC(=O)CSc1nnc(-c2ccccc2Br)o1	TRHR enhancer-1 42.5 | TRHR enhancer-2 inactive | TRHR agonist-2 inactive
O=C(NC1CCCCC1)N1CCN(S(=O)(=O)c2ccc(F)cc2)CC1	TRHR enhancer-1 46 | TRHR enhancer-2 inactive | TRHR agonist-2 inactive
COC(=O)c1cc(NS(=O)(=O)c2cc(Br)cc3c2N(C(C)=O)CC3)cc(C(=O)OC)c1	none
Cc1nnc2c(N3CCN(CCO)CC3)nc3ccccc3n12	none
COc1ccccc1C1(O)CCN(C(=O)c2cccs2)CC1	TRHR enhancer-1 46 | TRHR enhancer-2 inactive | TRHR agonist-2 inactive
Nc1c(S(=O)(=O)c2ccccc2)c2nc3ccccc3nc2n1Cc1ccco1	none | TRHR enhancer-2 inactive | TRHR agonist-2 inconclusive
N#CC(C(=O)NC1CCCCC1)c1nc2ccccc2nc1N1CCOCC1 (stereo not drawn)	none
CCNc1nc(NCC)n2c(SCC(=O)Nc3ccc(C)c(C)c3)nnc2n1	TRHR enhancer-1 45 | TRHR enhancer-2 inactive | TRHR agonist-2 inactive
CCOC(=O)C1=C(O)/C(=C/c2cc(OC)c(O)c(OC)c2)SC1=Nc1ccc(OC)cc1	D1 antag -63.6 | TRHR enhancer-2 inactive | TRHR agonist-2 inconclusive
Oc1ccc(Cl)cc1CNCc1ccc(C(F)(F)F)cc1	none
O=[N+]([O-])c1ccc2sc(SCc3nc4ccccn4c3Br)nc2c1	TRHR enhancer-1 41 | TRHR enhancer-2 inactive | TRHR agonist-2 inactive
CCOc1ccc(-c2cc(C(=O)NCc3ccc(OC)cc3)c3c(-c4ccc(F)cc4)[nH]nc3n2)cc1	none
Cc1ccc2c(NC(=O)c3ccco3)cccc2n1	TRHR enhancer-1 41.8 | TRHR enhancer-2 inactive | TRHR agonist-2 inactive
COc1ccc(C(=O)NCCc2nnc3ccc(SCC(=O)NCc4ccccc4)nn23)cc1	TRHR enhancer-1 63.6 | TRHR enhancer-2 inactive | TRHR agonist-2 inactive
CN(C)c1ccc(CNC(=O)C2CCN(S(=O)(=O)c3ccc4c(ccn4C)c3)CC2)cc1	none
CCc1cc(-c2n[nH]c(C)c2-c2nc(C)cs2)c(O)cc1OC	TRHR enhancer-1 45 | TRHR enhancer-2 inconclusive | TRHR agonist-2 inactive
Cn1c(=O)[nH]c(=O)c2c1nc(NCc1ccccc1)n2Cc1ccc(F)cc1	TRHR enhancer-1 48 | TRHR enhancer-2 inactive | TRHR agonist-2 inactive
CC1=C(C(=O)OCC(C)C)C(c2cc3c(cc2Br)OCO3)NC(=O)N1C (stereo not drawn)	TRHR enhancer-1 53 | TRHR enhancer-2 inactive | TRHR agonist-2 inconclusive
N#Cc1c(N)n(CCNC(=O)c2ccccc2)c2nc3ccccc3nc12	none | TRHR enhancer-2 inactive | TRHR agonist-2 inactive
Cc1ccc(NC(=O)[C@@H]2CCC(=O)N2C2OC(=O)c3ccccc32)cc1Cl (stereo partly drawn)	TRHR enhancer-1 68 | TRHR enhancer-2 inactive | TRHR agonist-2 inactive
CC(C)CNC(=O)Nc1ccc(F)c(Cl)c1	none
Cn1nnnc1SCC(=O)NNC(=O)c1ccc(F)cc1	TRHR enhancer-1 44 | TRHR enhancer-2 inactive | TRHR agonist-2 inactive
O=C(NCCNC(=O)c1ccccc1O)c1ccccc1O	none
CC1(C)Cc2c(sc(NC(=O)c3ccc4ncsc4c3)c2C(N)=O)C(C)(C)N1	TRHR enhancer-1 43.6 | TRHR enhancer-2 inactive | TRHR agonist-2 inactive

High-throughput results from PubChem.
